Measurements taken from PubChem BioAssay.
Activity calls are given as the source filed them. Unless noted, the rule behind the calls is not given here.

Assays:
[1] = system: Wnt5a (protein binding on small-molecule microarray); assay: Wnt5a binders on small-molecule microarray, primary screen, biophysical, 635/667 nm fluorescence (AID 1142); settings: 635 nm fluorescence, higher = more signal;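 note: fluorescence read at 667 nm with signal to noise per printed feature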
[2] = cell viability in Huh7 cells, primary screen, cytotoxicity control for HCV replication inhibitor project, CellTiter-Glo luminescence, basal, 48 h (AID 1143); settings: Huh7 HCV replicon, higher = more signal, called active from +8 up or from −8 down;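 note: Huh7 hepatoma cells carrying a hepatitis C replication reporter with no stimulus; test concentration not given here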
[3] = P. aeruginosa biofilm formation inhibitors, primary screen, PAO1 strain, BacTiter-Glo luminescence, LB-PBS (AID 1144); settings: 12 h, higher = more signal
[4] = CREB reporter modulators without forskolin, primary screen, cell-based, PC12, CRE-LacZ reporter, unstimulated (AID 1145); settings: no forskolin, luminescence, 4.5 h, higher = more signal, called active from +8 up or from −8 down
[5] = CREB reporter modulators under forskolin, primary screen, cell-based, PC12, CRE-LacZ reporter, forskolin-stimulated (AID 1146); settings: luminescence, 4.5 h, higher = more signal, called active from +8 up or from −8 down;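 note: PC12 cells with 6xCRE LacZ reporter stimulated by forskolin 10 µM; beta-galactosidase reporter signal reflecting CREB driven transcription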
[6] = molecular target: Streptavidin (Streptomyces avidinii) (UniProt P22629); assay: streptavidin binders on small-molecule microarray, primary screen, artefact control for SMM compound annotation, biophysical, 635/667 nm fluorescence (AID 1147); settings: streptavidin binding, higher = more signal;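 note: signal reflects streptavidin binding to arrayed compounds as a control protein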
[7] = small-molecule binders of probe aInhba, primary screen, biochemical, small-molecule microarray, 635/667 nm fluorescence (AID 1148); settings: higher = more signal;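 note: score merges 667nm spot fluorescence with signal-to-noise for antibody binding to printed compounds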
Torsin-1A (Homo sapiens) [8] = molecular target: Torsin-1A (Homo sapiens) (UniProt O14656); assay: torsin A binders from cell lysate, primary screen, small-molecule microarray, wild-type, 635/667 nm (AID 1149); settings: COS7 hTOR1A-WT lysate, 635 nm fluorescence, higher = more signal
Torsin-1A (Homo sapiens) [9] = molecular target: Torsin-1A (Homo sapiens) (UniProt O14656); assay: small-molecule binders of mutant TOR1A in lysate, primary screen, cell lysate, small-molecule microarray, COS7 lysate, 635/667 nm fluorescence (AID 1150); settings: COS7 hTOR1A mutant lysate, 635 nm fluorescence, higher = more signal;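 note: score pools 667 nm emission and signal to noise measuring lysate protein binding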
[10] = system: Sonic hedgehog protein (Shh); assay: small-molecule binders of Shh protein, primary screen, biochemical, small-molecule microarray, 635/667 nm fluorescence (AID 1151); settings: small-molecule microarray binding, 635 nm fluorescence; higher = more signal;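 note: Shh protein binding to compounds spotted on small-molecule microarray slides; score combines spot fluorescence intensity with signal-to-noise across triplicate slides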

Chain of Streptavidin (Streptomyces avidinii) (P22629 whole entry, looked up): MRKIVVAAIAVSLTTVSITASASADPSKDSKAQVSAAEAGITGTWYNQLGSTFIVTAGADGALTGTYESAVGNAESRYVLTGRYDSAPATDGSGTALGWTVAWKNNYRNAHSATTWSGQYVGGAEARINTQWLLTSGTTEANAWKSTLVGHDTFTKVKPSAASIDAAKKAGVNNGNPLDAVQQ
Chain of Torsin-1A (Homo sapiens) (O14656 whole entry, looked up): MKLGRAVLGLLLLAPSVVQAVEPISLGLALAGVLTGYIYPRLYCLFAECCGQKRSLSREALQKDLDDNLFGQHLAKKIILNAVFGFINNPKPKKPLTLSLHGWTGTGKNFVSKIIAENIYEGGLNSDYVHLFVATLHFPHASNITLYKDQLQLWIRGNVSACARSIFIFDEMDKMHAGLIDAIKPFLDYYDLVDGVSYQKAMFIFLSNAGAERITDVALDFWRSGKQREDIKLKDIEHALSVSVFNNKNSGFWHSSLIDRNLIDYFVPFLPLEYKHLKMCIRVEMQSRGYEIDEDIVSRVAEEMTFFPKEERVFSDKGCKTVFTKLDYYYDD

SMILES | composite z-score [1] | z-score [2] | z-score [3] | z-score [4] | z-score [5] | composite z-score [6] | composite z-score [7] | composite z-score (Torsin-1A (Homo sapiens) [8]) | composite z-score (Torsin-1A (Homo sapiens) [9]) | composite z-score [10]
O=c1cccc(C=Cc2ccccc2)o1 | -0.276 | -0.273 (inactive) | -0.544 (inactive) | -0.676 (inactive) | 0.801 (inactive) | -0.532 | 0.144 | -0.994 | -0.711 | -0.604
CC(C)(C)OC(=O)CC[C@@]1(C(=O)NCCN2CCOCC2)N=C(c2ccc(OCCCO)cc2)O[C@@H]1c1ccccc1 | 0.739 | 0.256 (inactive) | 0.174 (inactive) | -1.33 (inactive) | -0.998 (inactive) | 1.12 | 0.248 | 0.388 | -0.522 | 0.306
COC(=O)c1ccc(OC)c(/C=C\CC(OC(C)=O)c2ccccc2)c1 (stereo not given) | -0.136 | -1.38 (inactive) | 0.623 (inactive) | 0.479 (inactive) | -0.0792 (inactive) | 3.16 | -0.179 | -0.0525 | -0.165 | 0.539
CC(C)=CCCC(C)=CC(O)C1C=CC2C(=O)N(c3ccccc3)C(=O)C2N1Nc1ccccc1 (stereo not given) | 0.744 | 0.311 (inactive) | -0.786 (inactive) | 0.819 (inactive) | 1.7 (inactive) | 2.04 | 0.596 | 0.0777 | 0.253 | 0.0068
COCCOC(=O)N1C(=O)[C@@]2(c3cc(C#CCNC(N)=O)ccc31)[C@H](c1ccc(O)cc1)N1[C@H](c3ccccc3)[C@H](c3ccccc3)OC(=O)[C@H]1[C@@H]2C(=O)Nc1nc2ccccc2s1 | 0.327 | -2.61 (inactive) | -2.43 (inactive) | -0.463 (inactive) | -1.5 (inactive) | 0.454 | -0.102 | 0.518 | 0.587 | 1.34
COCCCNC(=O)[C@@]1(C)c2ccccc2C(=O)N(Cc2cc(C(F)(F)F)cc(C(F)(F)F)c2)[C@H]1c1ccc(CO)cc1 | -0.676 | -2.82 (inactive) | -0.417 (inactive) | 0.468 (inactive) | 0.243 (inactive) | -0.673 | -0.0675 | -1.37 | -1.27 | -0.207
C[N+](C)(C)CCCCCCNC(=O)[C@H]1C[C@H]2C(=O)N3CCC[C@H]3C(=O)N2[C@H]1c1ccc(O)cc1 | -0.214 | -2.61 (inactive) | -0.911 (inactive) | -0.813 (inactive) | -0.935 (inactive) | -0.715 | 0.0184 | 0.0048 | 0.599 | 1.92
COc1ccc(C(=O)Nc2cccc(CN3C(=O)[C@@]4(O[C@@H](CCn5cc(CCO)nn5)[C@H]([Si](C)(C)c5ccc(OC)cc5)[C@H]4C)c4ccccc43)c2)cc1 | 0.504 | -8.01 (active) | -0.609 (inactive) | 8.36 (active) | -1.29 (inactive) | 0.37 | 0.0184 | 0.503 | 0.347 | 1.72
